# An excerpt weighted towards active compounds, which were near 1.2% of everything screened.
# ERG Ets-DNA blk – blocks human ERG Ets domain binding to DNA | actives 0.028% (n = 370,000) | Potency, µM (highest dose often 76.9 µM), without a hit: at the highest dose FP activity, negative = inhibition, usual class: inhibitors | fluorescence polarization, His-ERG Ets domain / labelled DNA | AID 624246; active = well fitted inhibition curve with a large enough effect in the polarisation, with a control signal flat; inconclusive = small, poorly fitted or top-dose-only effect, or effect the other way, or a change in a side signal; inactive = no such curve, though single readings can be large or run the other way; the % refers to the polarisation;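 also: polarization taken with two DNA probes labelled with fluorescein and Texas red; % of control where 0% means no effect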
# Target sequence (P11308 whole entry, looked up, the tested form may be a part): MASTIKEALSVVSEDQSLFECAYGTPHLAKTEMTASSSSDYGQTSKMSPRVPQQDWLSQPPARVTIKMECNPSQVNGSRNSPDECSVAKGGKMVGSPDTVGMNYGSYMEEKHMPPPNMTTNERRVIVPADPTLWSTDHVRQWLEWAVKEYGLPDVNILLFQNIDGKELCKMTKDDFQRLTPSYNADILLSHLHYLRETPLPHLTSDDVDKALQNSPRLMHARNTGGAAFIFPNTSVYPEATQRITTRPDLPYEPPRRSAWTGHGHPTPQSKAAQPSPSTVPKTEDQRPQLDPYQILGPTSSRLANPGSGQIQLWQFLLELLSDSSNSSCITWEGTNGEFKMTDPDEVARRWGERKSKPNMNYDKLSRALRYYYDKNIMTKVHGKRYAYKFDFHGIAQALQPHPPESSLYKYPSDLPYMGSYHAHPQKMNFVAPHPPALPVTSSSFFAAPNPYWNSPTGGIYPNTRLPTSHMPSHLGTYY
#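 His-tagged ERG Ets domain (1 uM in the protein solution; 300mM KCl, 50mM Tris-HCl, 1mM EDTA, 1mM DTT, pH 7.5) received compound, then a probe mix of 5 nM fluorescein-DNA and 100nM Texas-615-DNA. Fluorescence polarization was read for both dyes.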
# Mito fusion yeast – blocks mitochondrial division or promotes mitochondrial fusion; S. cerevisiae fusion-defective mutant growth rescue, CellTiterGlo 48 h; Potency, µM (titrated, usually from 46.1 µM), for the others: at the top dose growth rescue (activation), usual class: activators; actives 0.23% (n = 320,000); also: % of control where 0% means no effect; nearly all actives have a fitted effect of over 45% in size
#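 Luminescent cell viability in 1536-well qHTS format served as the measure of rescued growth in ts fusion-mutant S. cerevisiae cultured on non-fermentable YPEG for 48 hours at 37C.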
# B2AR arrestin – recruits beta-arrestin to the human beta2-adrenergic receptor; actives 0.02% (n = 330,000); beta-arrestin recruitment to beta2AR, cell-based reporter; P07550; Potency, µM (top dose mostly 46.1 µM), for inactives: at the highest dose activation, actives largely listed as activators;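 also: 0% = DMSO controls and full agonism = EC100 isoproterenol or metaproterenol; nearly all actives have a fitted effect of over 65% in size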
# BRCA1 expr up – BRCA1 expression activation. MCF7-BRCA1-FFLuc reporter, luminescence, 48 h; response scale: scaled: vehicle 0%, 10 µM genistein 100%. Potency, µM (highest dose often 46.1 µM), for the others: at the top dose activation, hits mostly activators. actives 1.1% (n = 380,000); also: nearly all actives have a fitted effect of over 80% in size
#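 MCF7-BRCA1-FFLuc cells, 2000/well in phenol-red-free MEM, attached 2 h then treated 48 h at 37 C. Luciferase luminescence read 15 min after reagent; normalized to genistein maximum activation (10microM) and DMSO, concentration-response fitted.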
# Active calls of the source: *; u = inconclusive; x = no result given; ! = a repeat was not active. Unless noted, calls follow the shape of the dose curve; as a rule, active = well fitted curve in the direction sought with a large enough effect; inconclusive = small, poorly fitted or top-dose-only effect, or another doubt; inactive = no such curve, though single readings can be large; an effect the other way counts as inactive or inconclusive. Potency is read from the fitted curve at half-maximal effect.
SMILES,ERG Ets-DNA blk,Mito fusion yeast,B2AR arrestin,BRCA1 expr up
Cc1ccc(Nc2nc(N)nc(CSc3ncccn3)n2)cc1,-4.0%,-3.9%,-0.7%,2.24µM*
Cc1cccc(OCCCn2c(=O)sc3ccccc32)c1,0.2%,4.6%,4.8%,u
Brc1ccc(-c2nc(-c3cccnc3)no2)o1,-1.0%,7.0%,0.0%,3.98µM*
CCc1ccc(-n2nc3ccc(NC(=O)c4cc5ccccc5o4)cc3n2)cc1,-15.9%,x,x,x
O=C(c1cc(COc2ccc(F)cc2Cl)on1)N1CCSCC1,3.9%,-2.3%,0.0%,6.31µM*
CCCCN(C)C(=O)c1cc2cc3cc(OC)ccc3nc2o1,2.4%,18.7%,-0.5%,6.31µM*
COc1cc2nc(NC3CCN(Cc4ccccc4)CC3)nc(N3CCCN(C)CC3)c2cc1OC,x,x,x,-34.7%
O=S(=O)(c1ccccc1)N1CCC(Oc2ccc(-n3cnnn3)cc2)CC1,-6.3%,35.5µM*,0.2%,-23.3%
COc1ccc(CCn2nnnc2C2(c3ccc(C)cc3)CC2)cc1,x,20.6µM*,x,x
Cc1csc(NC(=O)Cc2ccccc2Cl)n1,-0.4%,-5.7%,0.4%,10µM*
CCCc1cc(C(=O)Nc2cc(C)ccc2O)no1,-0.7%,-2.2%,-0.6%,2.82µM*
O=C(Nc1ccc(SC(F)F)cc1)c1ccc(F)cc1,4.9%,-0.5%,0.1%,3.16µM*
COC(=O)[C@@]12CCCCN1[C@H](c1ccc(-c3ccccc3)cc1)[C@H]1C(=O)N(C)C(=O)[C@H]12,10.9%,u,-0.9%,-14.9%
O=C(O)c1ccc(-c2nc(-c3ccccc3)cs2)cc1,-2.0%,-4.9%,0.1%,u
O=[N+]([O-])c1ccc(N2CCc3ccccc3C2)nc1,4.5%,-2.3%,0.1%,11.2µM*
Cc1ccccc1N=C(NOCc1ccc(Cl)cc1Cl)c1nonc1N,-27.4%,21.0%,0.3%,-29.0%
CC(C)OC(=O)c1c(NC(=O)c2cc3nc(-c4ccccc4)cc(C(F)(F)F)n3n2)sc2c1CCCC2,-1.7%,x,x,x
COc1ccc(NC(=O)c2oc3ccccc3c2NC(=O)Cc2coc3c(C)c(C)ccc23)cc1,0.8%,x,x,x
N/C(CS(=O)(=O)c1ccccn1)=N\OC(=O)c1ccccc1Cl,-2.5%,2.8%,0.4%,2.51µM*
CCNc1nc(NCc2ccc(F)cc2)c2cnn(C)c2n1,14.1%,x,x,x
CC(C)C(=O)Nc1ccc2oc(-c3cc(F)c(F)cc3Cl)nc2c1,3.4%,-14.9%,-0.7%,2.82µM*
COc1ccc(NC(=O)CSc2oc(-c3ccco3)nc2S(=O)(=O)c2ccc(Br)cc2)c(OC)c1,-2.8%,x,x,x
N/C(=N\OC(=O)CSc1ccccc1)c1ccc([N+](=O)[O-])cc1,0.7%,-0.1%,0.2%,11.2µM*
CCN(CC)S(=O)(=O)c1ccc2c(c1)nc(CN(C)C(=O)Nc1ccc(C)c(Cl)c1)n2C,-0.6%,x,x,x
Fc1cccc(/C=N/Nc2ccccn2)c1,-3.3%,-10.0%,0.0%,7.94µM*
SMILES,ERG Ets-DNA blk,Mito fusion yeast,B2AR arrestin,BRCA1 expr up
CCCN(CC1CC1)c1nc(C)nc(Nc2c(Cl)cc(Cl)cc2Cl)c1Cl,30.2%,14.6µM*,x,15.8%
O=C(CSc1nc2ccccc2n1CC(=O)N1CCCCC1)N1CCCCC1,-4.3%,-8.6%,0.4%,-11.5%
COc1ccc(OCc2cc(C(=O)N3CCCCCC3)no2)c(Cl)c1,-5.0%,-7.5%,0.0%,u
Cc1nc(Nc2ccccc2)sc1C(=O)c1ccccc1,-1.2%,18.9%,0.4%,10µM*
CCOc1ccc(C2C(=O)N(C3CCCCC3)CC(=O)N2CCc2ccccc2)cc1OC (stereo not drawn),0.4%,x,x,x
CC(=O)Nc1cccc(C(=O)/C=C/c2cccs2)c1,-1.6%,10µM*,-0.1%,-17.9%
COc1ccc(NC(=O)CCCc2nnc3n(CCC(C)C)c(=O)c4sccc4n23)cc1Cl,5.7%,x,x,x
CC(=O)Nc1cccc(C(=O)/C=C/c2ccc(Br)cc2)c1,-6.6%,14.1µM*,-0.2%,-100.1%
CN=c1sc(C(=O)Nc2cccc(Cl)c2)cc(=O)n1C,8.4%,6.1%,-1.3%,-39.2%
Cc1ccccc1NC(=O)c1c(C)oc2ccc(O)c(CN3CCOCC3)c12,4.3%,x,x,x
Cc1csc(NC(=O)c2sc3nc(-c4cccs4)ccc3c2N)n1,x,11.2µM*,-0.1%,1.7%
C=CCSc1n[nH]c(-c2ccc(OCCCC)cc2)n1,6.2%,27.1%,0.3%,7.94µM*
O=C(O)c1ccccc1C(=O)Nc1ccc(-c2csc(-c3ccccc3)n2)cc1,-10.5%,2.7%,15.0%,7.08µM*
COc1cc(NC(=O)c2ccc3snnc3c2)cc(OC)c1,-10.7%,3.9%,-0.7%,11.2µM*
CC(=O)Oc1ccc2c(=O)c(-c3ccccc3)coc2c1,-1.5%,2.3%,-0.3%,7.94µM*
COc1cc2[nH]c(=O)n(CCCC(=O)NCc3ccccc3Cl)c(=O)c2cc1OC,-0.2%,x,x,7.2%
Cc1ccc(C(=O)Nc2nc3ccccc3s2)s1,4.2%,3.2%,-0.1%,-4.4%
Cc1cc(C)c2oc(C(=O)NCc3ccccc3)cc(=O)c2c1,3.0%,11.9%,0.8%,40.0%
Cc1ccc(C(=O)NC(=S)Nc2cccnc2Cl)cc1,-4.1%,-26.3%,0.2%,11.2µM*
CCOc1ccccc1Nc1nnc(-c2cc3cc(OC)ccc3oc2=O)s1,-11.6%,x,x,x
Cc1ccc(NC(=O)c2ccc(Nc3ccccc3F)nc2)cc1,0.2%,-0.8%,0.0%,8.91µM*
COc1ccc2c(c1)CCc1c(C(=O)N3CCCc4ccccc43)noc1-2,5.2%,u,0.3%,12.1%
Cc1ccc(O)c(CNc2ccccn2)c1,2.8%,1.5%,-0.2%,15.8µM*
Cc1cc(C)cc(N(CC(=O)NCc2ccccc2Cl)S(=O)(=O)c2c(C)noc2C)c1,3.9%,x,x,-9.7%
CC(C)(CNC(=O)c1sc2cc(Cl)ccc2c1Cl)N1CCOCC1,-1.8%,12.9%,0.2%,-29.3%
SMILES,ERG Ets-DNA blk,Mito fusion yeast,B2AR arrestin,BRCA1 expr up
COc1cc(NC(=O)/C=C/c2ccccc2[N+](=O)[O-])cc(OC)c1,-1.2%,u,0.2%,-0.8%
Cc1ccc(NC(=O)C2CCCN2S(=O)(=O)c2ccc3c(c2)C(C)(C)C(=O)N3C)cc1 (stereo not drawn),-0.9%,x,x,x
Cc1cc2nc(N)sc2cc1[N+](=O)[O-],x,2.0%,0.2%,12.6µM*
CCOc1ccccc1NC(=O)c1c(C)cc(C)nc1SCC(=O)c1cccc(OC)c1,-1.7%,x,x,x
O=C(COc1ccccc1Cl)Nc1ccc(Cl)cn1,6.5%,3.9%,-0.1%,10µM*
COc1cc(OC)c2c(=O)cc(-c3ccccc3)oc2c1,-15.2%,-1.0%,3.2%,7.94µM*
S=c1nc(-c2ccc(Cl)cc2)[nH][nH]1,-2.0%,18.1%,-0.4%,14.2%
c1ccc(SCc2nc3ccccc3s2)nc1,9.6%,-8.4%,0.1%,3.16µM*
Cc1ccc(NC(=O)Cc2cccs2)cc1Cl,-9.6%,3.9%,-0.7%,11.2µM*
COc1ccccc1-c1noc(-c2cc(OC)c(OC)c(OC)c2)n1,2.6%,10.4%,-0.3%,-55.2%

# Source: PubChem BioAssay
